“And” between values parts separate entries of the source, which are not always exact repeats. Equal values may be shown once. Records with an inconclusive call do not appear. The source holds several records for some structures; these can differ, active in one and inactive in another. The source made the active and inactive calls. Calls come from the whole dose curve; as a rule, active = well fitted inhibition curve with a large enough effect in the repeat runs; inconclusive = weak or mixed curves; inactive = no such curve, though single readings can be large or run the other way.
Molecular target: Cytochrome P450 2C9 (Homo sapiens) (UniProt P11712)
Sequence (P11712 whole entry, looked up): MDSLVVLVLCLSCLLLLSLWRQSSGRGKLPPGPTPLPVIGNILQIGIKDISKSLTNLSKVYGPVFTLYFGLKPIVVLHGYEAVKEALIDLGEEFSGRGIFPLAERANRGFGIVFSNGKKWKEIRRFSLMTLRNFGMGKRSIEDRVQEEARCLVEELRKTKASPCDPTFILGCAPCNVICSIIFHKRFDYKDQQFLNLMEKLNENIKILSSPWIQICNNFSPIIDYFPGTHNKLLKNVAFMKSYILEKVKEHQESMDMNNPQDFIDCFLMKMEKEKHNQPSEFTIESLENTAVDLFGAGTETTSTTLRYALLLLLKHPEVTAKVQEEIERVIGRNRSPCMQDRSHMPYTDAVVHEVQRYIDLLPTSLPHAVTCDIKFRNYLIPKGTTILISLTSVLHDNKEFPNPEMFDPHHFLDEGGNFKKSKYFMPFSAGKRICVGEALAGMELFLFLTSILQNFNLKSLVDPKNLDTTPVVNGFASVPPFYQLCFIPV
Assay: Cytochrome P450 Family 2 Subfamily C Member 9 (CYP2C9) small molecule antagonists: luciferase reporter qHTS assay (AID 1671198); note: nearly all actives have a fitted effect of over 50% in size
Conditions: P450-Glo CYP2C9 enzyme assay, luciferin luminescence; series mostly up to 115 µM; activity change, negative = inhibition: at the top concentration
Source text: U.S. Tox21 Program National Center for Advancing Translational Sciences [NCATS] U.S. Environmental Protection Agency [EPA] National Institutes of Environmental Health Sciences [NIEHS] National Toxicology Program [NTP] U.S. Food and Drug Administration [FDA] Tox21 Assay Overview: Cytochrome P450 (CYP) enzymes are membrane-bound hemeproteins that play a key role in metabolism of drugs and xenobiotics. Evaluation of the effect of chemicals on CYP isozymes is useful to minimize the adverse drug reactions and toxicities in drug development process. Tox21 chemicals were tested for their effect on CYP enzyme activities by using P450-Glo (TM) screening systems (Promega Corporation, Madison, WI). These systems provide a luminescent method containing proluciferin substrates and are converted to luciferin products by CYP isozymes. The luciferin products formed are detected with a luciferin detection reagent, and the amount of light produced is proportional to CYP activity. P450-Glo (TM) CYP2C9 screening system (Catalog. No. V9790) was used to detect the compounds that interfere in CYP2C9 activity.
Tox21 Assay Protocol Summary: Two ul of enzyme-substrate mix was dispensed into medium binding white/solid 1536-well plates (Greiner Bio-One North America Inc., Monroe, NC) using a BioRaptr Flying Reagent Dispenser (FRD, Beckman Coulter, Brea, CA). […] The assay plates were incubated at room temperature for 10 min. Then 2 ul of NADPH regeneration solution was added to each well of the assay plates using an FRD and incubated at 37C for 1 h. The reaction was stopped by adding 4 ul of detection reagent using an FRD and after 20 min incubation at room temperature the luminescence signal was measured using a ViewLux plate reader (Perkin Elmer, Shelton, CT). Data were expressed as relative luminescence units.
% is set by controls: 0 for no effect and ±100 for the full control effect; potency is the fitted concentration of half-maximal effect.

Row | Compound | activity change, negative = inhibition | Potency
1 | O=c1n(Cl)c(=O)n(Cl)c(=O)n1Cl | -4.82% [at 53 µM] (inactive) | –
2 | C=CCO | – | inactive
3 | [O-][Cl+2]([O-])O | – | inactive
4 | O=C(O)c1ccccn1 | -18.8% (inactive) | –
5 | CCN(CC)CCO | – | inactive
6 | CCCN(CCC)N=O | – | inactive
7 | O=c1[nH]c(=O)[nH]c(=O)[nH]1 | -5.29% (inactive) | –
8 | [N-]=[N+]=[N-] | – | 38.6 µM (active) and 35.6 µM (active)
9 | CCC[N+](=O)[O-] | -8.56% (inactive) | –
10 | C[C@]12CC[C@H]3[C@@H](CC[C@@]45O[C@@H]4C(O)=C(C#N)C[C@]35C)[C@@H]1CC[C@@H]2O | 3.91% [at 53 µM] (inactive) | –
11 | CCOP(OCC)OCC | -23.5% (inactive) | –
12 | O=NN1CCCCCCC1 | – | inactive
13 | NCC(O)c1ccc(O)cc1 (stereo not given) | – | inactive
14 | Cc1cccc([N+](=O)[O-])c1 | – | inactive
15 | CCC[CH2][Sn]([Cl])([Cl])[Cl] | -1.02% (inactive) | –
16 | COc1ccc2c3c1O[C@H]1[C@@H](O)C=C[C@H]4[C@@H](C2)N(C)CC[C@@]341 | – | inactive
17 | Nc1ccc(Cc2ccc(N)cc2)cc1 | – | 31.2 µM (active) and inactive
18 | c1cc2c3c(cccc3c1)CC2 | -9.33% (inactive) | –
19 | CCNc1nc(NC(C)(C)C)nc(SC)n1 | – | inactive
20 | CCCC1COC(Cn2cncn2)(c2ccc(Cl)cc2Cl)O1 (stereo not given) | – | 2.04 µM (active) and 2.24 µM (active)

Row | Compound | activity change, negative = inhibition | Potency
21 | CN=C=S | -2.19% (inactive) | –
22 | CC(NC(C)(C)C)C(=O)c1cccc(Cl)c1 (stereo not given) | – | inactive
23 | c1ccc(-c2ccccc2)cc1 | – | inactive
24 | COC(=O)c1ccccc1C(=O)OC | -2.37% (inactive) | –
25 | c1ccc2c(c1)Oc1ccccc1O2 | – | inactive
26 | CCOP(=S)(OCC)SCCSCC | – | 32.7 µM (active) and 15.1 µM (active)
27 | CN(C)N=O | – | inactive
28 | C#CC(C)(C)NC(=O)c1cc(Cl)cc(Cl)c1 | – | 71.7 µM (active) and inactive
29 | Cc1ccc(N)cc1Cl | – | 32.1 µM (active) and 35.6 µM (active)
30 | CC(=O)C=C(C)C | – | inactive
31 | O=c1[nH]c2ccccc2c(=O)o1 | – | inactive
32 | Oc1ccccc1Cl | – | inactive
33 | CC(Br)C(=O)O (stereo not given) | – | 36 µM (active)
34 | Cc1ccc(N)cc1N | – | 34.6 µM (active) and 39.9 µM (active)
35 | CC(C)(C)C(O)(CCc1ccc(Cl)cc1)Cn1cncn1 (stereo not given) | – | 3.21 µM (active) and 3.56 µM (active)
36 | CON(C)C(=O)Nc1ccc(Cl)c(Cl)c1 | – | 40.1 µM (active) and 39.9 µM (active)
37 | CCCCCCCCCl | -4.53% (inactive) | –
38 | CC(C)N1C(=O)c2ccccc2NS1(=O)=O | – | 20 µM (active) and 17.8 µM (active)
39 | Clc1cccc(Cl)c1Cl | -8.53% (inactive) | –
40 | CCCCN(CCCC)SN(C)C(=O)Oc1cccc2c1OC(C)(C)C2 | – | 40.6 µM (active) and 31.7 µM (active)

— PubChem BioAssay (Tox21)
